# Results as given in PubChem BioAssay (EPA / NIEHS).
# Calls of active or inactive are those of the source. Rule for the calls: active = hit-call score of the fitted dose curve at least 0.9, where 1 is the maximum; inconclusive = response in the unintended direction; inactive = score below 0.9.
# Target: Estrogen receptor (Homo sapiens) (UniProt P03372)
# Assay: OT_ER_ERaERa_1440: Odyssey Thera (OT) 24-hour HEK293T Protein-Complementation Assay for Estrogen Receptor-alpha/-alpha Homodimer (AID 2283349);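 note: hits raise fluorescence above DMSO for agonists and antagonists alike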
# In short: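 HEK293T cells stably expressing the human ER alpha ligand-binding domain (aa 310-547) as a homodimer PCA were dosed for 24 hours. Fluorescence intensity was read by laser scanning cytometry, and gain of signal was fitted relative to DMSO vehicle.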
# Estrogen receptor (Homo sapiens), sequence (P03372 whole entry, looked up): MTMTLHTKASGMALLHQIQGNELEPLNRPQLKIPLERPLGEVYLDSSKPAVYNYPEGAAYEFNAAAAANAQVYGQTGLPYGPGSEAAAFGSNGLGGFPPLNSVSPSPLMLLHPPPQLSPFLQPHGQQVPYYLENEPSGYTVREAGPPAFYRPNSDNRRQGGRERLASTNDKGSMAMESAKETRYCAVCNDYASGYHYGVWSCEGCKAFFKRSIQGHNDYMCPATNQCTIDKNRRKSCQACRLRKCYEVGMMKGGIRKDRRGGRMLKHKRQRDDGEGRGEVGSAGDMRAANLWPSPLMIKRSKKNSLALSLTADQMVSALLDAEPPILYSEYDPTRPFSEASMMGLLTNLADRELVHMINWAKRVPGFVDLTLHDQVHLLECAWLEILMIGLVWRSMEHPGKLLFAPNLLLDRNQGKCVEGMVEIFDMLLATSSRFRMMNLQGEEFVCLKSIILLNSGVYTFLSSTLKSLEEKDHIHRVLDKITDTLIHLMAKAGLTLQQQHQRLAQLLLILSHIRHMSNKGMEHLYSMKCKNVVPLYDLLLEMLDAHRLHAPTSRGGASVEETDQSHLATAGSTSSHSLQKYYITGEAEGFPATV
row,Structure (SMILES),outcome
1,CNC(=O)O/N=C/C(C)(C)S(C)(=O)=O,inactive
2,O=C(NC(=O)c1c(F)cccc1F)Nc1cc(Cl)c(OC(F)(F)C(F)C(F)(F)F)cc1Cl (stereo not given),inactive
3,Cc1cc(Cl)ccc1OC(C)C(=O)O (stereo not given),inactive
4,CCCSP(=S)(OCC)Oc1ccc(SC)cc1 (stereo not given),inactive
5,N#CCC#N,inactive
6,CCOc1ccc(N)cc1,inactive
7,N#Cc1cccnc1,inactive
8,O=C(NC(=O)c1c(F)cccc1F)Nc1ccc(Cl)cc1,inactive
9,O=CCCl,inactive
10,CC(=Cc1ccccc1)[N+](=O)[O-],inactive
11,O=C(O)COc1ccc(Cl)cc1,inactive
12,CCCCCCCCCCCCN(C)C,inactive
13,O=S1OC[C@@H]2[C@H](CO1)[C@]1(Cl)C(Cl)=C(Cl)[C@@]2(Cl)C1(Cl)Cl (stereo not given in full),inactive
14,CCN(CCO)CCO,inactive
15,C=CCN=C=S,inactive
